What was measured:
Assay type in all cases: functional
[1] = molecular target: Solute carrier family 2, facilitated glucose transporter member 1 (Homo sapiens) (UniProt P11166); assay: ST_JUDE_LEISH: Cytotoxicity at 2uM final concentration against transgenic Leishmania Mexicana promastigotes LmGLUT1 that are glucose transport deficient and complemented with the human glucose transporter GLUT1. Activity is measured by DNA content using SYBR green in vitro
[2] = molecular target: Hexose transporter 1 (Plasmodium falciparum) (UniProt O97467); assay: ST_JUDE_LEISH: Cytotoxicity at 2uM final concentration against transgenic Leishmania Mexicana promastigotes LmPfHT that are glucose transport deficient and complemented with the Plasmodium falciparum hexose transporter. Activity is measured by DNA content using SYBR green in vitro
[3] = molecular target: Glucose transporter (Leishmania mexicana) (UniProt O61059); assay: ST_JUDE_LEISH: Cytotoxicity at 2uM final concentration against transgenic Leishmania Mexicana promastigotes LmGT2 that are glucose transport deficient and complemented with the L. Mexicana glucose transporter 2. Activity is measured by DNA content using SYBR green in vitro

Solute carrier family 2, facilitated glucose transporter member 1 (Homo sapiens), sequence (P11166 whole entry): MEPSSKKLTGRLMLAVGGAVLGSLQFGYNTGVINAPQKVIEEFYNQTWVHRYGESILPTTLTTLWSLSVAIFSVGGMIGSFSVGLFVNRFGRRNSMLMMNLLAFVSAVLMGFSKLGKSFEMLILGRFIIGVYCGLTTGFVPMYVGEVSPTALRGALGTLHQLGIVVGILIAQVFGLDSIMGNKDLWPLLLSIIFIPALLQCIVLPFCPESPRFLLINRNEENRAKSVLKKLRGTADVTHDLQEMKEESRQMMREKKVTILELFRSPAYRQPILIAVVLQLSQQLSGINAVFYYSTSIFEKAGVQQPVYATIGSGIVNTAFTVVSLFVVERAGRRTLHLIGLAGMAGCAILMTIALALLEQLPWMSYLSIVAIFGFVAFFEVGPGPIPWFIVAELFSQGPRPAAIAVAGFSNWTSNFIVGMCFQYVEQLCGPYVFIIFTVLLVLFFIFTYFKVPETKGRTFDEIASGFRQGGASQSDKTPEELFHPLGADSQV

SMILES | inhibition [1] [%] | inhibition [2] [%] | inhibition [3] [%]
CCc1cn2c3c(cc(C(=O)N[C@@H](Cc4ccccc4)[C@H](O)CNC(C)(C)CCCC(C)C)cc13)N(C)S(=O)(=O)C2 | 2.45 | 2.22 | 0.85
Oc1ccc(CCNc2nc(NCc3ccccc3-c3cccc(Cl)c3)nc(N3CCNCC3)n2)cc1 | -2.47 | -1.9 | -2.27
Cc1nn(C2CCS(=O)(=O)C2)c(C)c1C1Nc2ccccc2C(=O)N1Cc1ccc2c(c1)OCO2 (stereo unspecified) | -0.66 | -0.19 | -1.17
COc1cccc(Nc2nc(NCCO)c3ccccc3n2)c1 | 14.8 | 15 | 5.17
CN1CCN(c2ccc(Nc3nccc(-c4cnn5ncccc45)n3)cc2Cl)CC1 | 90.6 | 95.1 | 83.8
CN(C(=O)/C=C/c1c(Cl)cccc1Cl)C1CCN(CCCCCNC(=O)/C=C/c2ccc(Cl)c(Cl)c2)CC1 | 2.14 | 2.38 | 1.38
CCNC(=O)Nc1ccc(-c2ccc(-c3nc4cccc(C)c4[nH]3)s2)cc1 | 11.7 | 8.87 | 7.95
C=CCNC(CCCCC)c1ccc(OCCOc2ccc(C(CCCCC)NCC=C)cc2)cc1 (stereo unspecified) | 0.79 | 11.9 | 3.03
O=C(c1cc2c(s1)-c1cccc(Cl)c1SC2)N1CCN(c2ccncc2)CC1 | 4.7 | 3.88 | 4.35
Cc1ccc(F)cc1S(=O)(=O)Nc1cccc(CCN2CCC(N3CCCCC3)CC2)c1 | 3.52 | 6.1 | 0.55
O=C(/C=C/c1cccc2c1OCO2)Nc1ccnc2ccncc12 | 1.56 | 1.4 | 1.89
c1ccc(CNCc2cccc(-c3csc(-c4nc5ccccc5[nH]4)c3)c2)cc1 | 4.56 | 5.03 | 3.11
